ANO1 activ: TMEM16A chloride channel activators or potentiators, primary screen, cell-based, HTS. Anoctamin-1 (Mus musculus), Q8BHY3. HEK293 TMEM16A/YFP-H148Q/I152L, iodide quench fluorescence; stronger effect = lower value. B-score at 10 µM. 340,000 compounds, 0.3% hits. AID 623877, 2012;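 active = fluorescence-ratio B-score plate-corrected deviation score at least 3 library SD below zero, with starting fluorescence score within 5 deviations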;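 also: channel opened by trigger with iodide after compound preincubation; score built on the fluorescence ratio of max minus min over baseline; more negative score means more quench and so TMEM16A activation or potentiation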
MEKK2mut PB1 HTS: MEK5 binding signal on mutant MEKK2 PB1, primary screen, biochemical, multiplex bead flow cytometry, Alexa488-MEK5; percent response, % at 10 µM; Alexa488-MEK5 binding to MEKK2 mutant; 290,000 compounds, 0.35% hits; in the data active = percent response above about 24%, passing the limit was not always enough
MEKK2 WT-MEK5: modulators of MEK5 binding to wildtype MEKK2, primary screen, biochemical, multiplex bead flow cytometry, Alexa488-MEK5; 290,000 compounds, 1.1% hits; Mitogen-activated protein kinase kinase kinase 2 (Homo sapiens), Q9Y2U5; binding response (% of control), % at 10 µM; Alexa488-MEK5 binding to MEKK2 WT; actives lie on both sides; in the data active = binding response below about 67% or above about 130%
TMEM16A inh: TMEM16A chloride channel inhibitors, primary screen, cell-based, HTS; Anoctamin-1 (Mus musculus), Q8BHY3; HEK293 TMEM16A/YFP iodide influx fluorescence, ionomycin; normalized B-score (activity score, 25-100; higher = stronger inhibition) at 10 µM; 310,000 compounds, 1.2% hits; AID 588511, 2011;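 active = ratio plate-corrected score three or more library SD toward inhibition, starting fluorescence score within five deviations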;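 also: score derived from kinetic fluorescence span divided by baseline fluorescence per well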
NTR1 ag: agonists of human NTR1, primary screen, imaging, U2OS cells, beta-arrestin-GFP, high content | NTR1-U2OS beta-arrestin-GFP spot imaging, agonist mode | activation, % at 20 µM | 330,000 compounds, 0.17% hits | AID 493036, 2011;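 active = activation at or above 40% of the spot to cytoplasm intensity ratio, with at least 20 cells analyzed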;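 also: 0% = DMSO without peptide and 100% = 100 nM NTR1 peptide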
Target sequence (P30989 whole entry, looked up): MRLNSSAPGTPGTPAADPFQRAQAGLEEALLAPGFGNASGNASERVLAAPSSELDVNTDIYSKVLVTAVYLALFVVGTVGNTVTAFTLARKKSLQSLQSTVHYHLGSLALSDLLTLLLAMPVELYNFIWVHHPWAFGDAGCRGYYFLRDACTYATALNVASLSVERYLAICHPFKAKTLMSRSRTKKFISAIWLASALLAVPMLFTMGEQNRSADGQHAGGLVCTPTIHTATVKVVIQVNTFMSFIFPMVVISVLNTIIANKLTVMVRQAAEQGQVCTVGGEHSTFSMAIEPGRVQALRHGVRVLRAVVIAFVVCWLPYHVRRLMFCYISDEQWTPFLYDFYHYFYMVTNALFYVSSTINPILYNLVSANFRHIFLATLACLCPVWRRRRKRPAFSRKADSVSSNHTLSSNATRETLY
MEKK3 PB1 HTS: modulators of MEKK3-MEK5 PB1 binding, primary screen, biochemical, wildtype MEKK3, multiplex bead flow cytometry, Alexa488-MEK5. bead-based flow cytometry, Alexa488-MEK5 binding to MEKK3; actives lie on both sides; 0 = blocked by unlabeled MEK5, 100 = vehicle. binding response (% of control), % at 10 µM. 290,000 compounds, 1.4% hits. AID 1529, 2009;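 active = binding response more than 3 SD above or below the average of its plate-row segment, actives on both sides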;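 also: Alexa488 bead fluorescence after subtracting the streptavidin-only scavenger bead signal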
TMEM16A reconf: TMEM16A chloride channel inhibitors, confirmation, cell-based, re-confirmation; inhibition, % at 10 µM; HEK293 TMEM16A/YFP-H148Q, iodide quench fluorescence; ionomycin added to raise cell calcium; shares compounds with TMEM16A inh; AID 652189, 2013; 2,300 compounds, 39% hits;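 active = mean duplicate percent inhibition, scaled so buffer wells are 0 and the reference blocker 100, over three buffer SD above buffer mean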
HEK293 Ca mobil: calcium mobilization in TMEM16A/YFP HEK293 cells, confirmation, counter-screen for TMEM16A inhibitor project. shares compounds with TMEM16A inh. Fluo4 calcium mobilization. calcium response (% of ionomycin), % at 10 µM. 2,300 compounds, 2% hits. AID 652231, 2013;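 active = duplicate-averaged calcium signal over 20% of the ionomycin maximum, relative to buffer baseline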;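 also: each well's signal is peak minus trough fluorescence divided by its pre-addition baseline; 0% = buffer wells and 100% = ionomycin wells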
Parental YFP cnt: iodide YFP quench changes in parental YFP-HEK293, counter-screen for TMEM16A inhibitor project, cell-based; shares compounds with TMEM16A inh; ionomycin; YFP ratio F(max-min)/F0 at 10 µM; 2,300 tested, under 10 active; AID 652233, 2013;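 active = yellow fluorescent protein signal ratio exceeding the buffer control mean by over 5 SD of those controls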;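 also: ratio is mean of duplicate wells from kinetic YFP trace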
ClC-1 rat inh: ClC-1 chloride channel inhibition, selectivity assay for TMEM16A inhibitor project, cell-based, voltage-dependent ClC-1; 2,300 tested, under 10 active; ratio percent, % at 10 µM; CHO ClC-1-YFP, iodide influx fluorescence quench; iodide control reads 0, buffer control 100; AID 652236, 2013; shares compounds with TMEM16A inh;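 active = duplicate-mean ratio percent above the mean of iodide-only control wells, which defines zero, plus 5 of their SD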;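 also: higher percent means stronger block of ClC-1 iodide influx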
The depositor's hits bear a star; i = inactive; · = no result shown. Most compounds without a hit are left out; they make up all but 3.4% or so of the library.

SMILES	ANO1 activ	MEKK2mut PB1 HTS	MEKK2 WT-MEK5	TMEM16A inh	NTR1 ag	MEKK3 PB1 HTS	TMEM16A reconf	HEK293 Ca mobil	Parental YFP cnt	ClC-1 rat inh
CC1Cc2cc(-c3csc(NC(=O)Cc4cccs4)n3)ccc2N1S(C)(=O)=O (stereo unspecified)	i	·	·	25*	17.1	·	22.5%*	i	-1.42	-4.5
N#CCCN(Cc1cccs1)C(=O)Nc1ccc(F)cc1	i	-22.0	92.0	i	2.5	88.0	·	·	·	·
Cc1cc(F)ccc1S(=O)(=O)Nc1ccccc1C(=O)Nc1ccccc1N1CCOCC1	i	-8.0	95.0	25*	2.8	89.0	i	i	-1.15	-16.0
NC(=O)SC/C(=N\S(=O)(=O)c1ccccc1)Nc1ccccc1	i	2.0	101.0	i	1.0	102.0	·	·	·	·
C[C@@H]1COC(=O)[C@H](CC(=O)OC(C)(C)C)C/C=C\C[C@@H](CC(=O)N(CCO)Cc2ccccc2)C(=O)N1	i	·	·	·	-0.9	·	·	·	·	·
C=CCn1c(SC(C)C(=O)NCc2ccc3c(c2)OCO3)nc2scc(-c3ccccc3)c2c1=O (stereo unspecified)	i	-1.0	91.0	100*	2.9	97.0	i	i	-1.16	-7.0
CCOC(=O)c1ccc(Nc2nc(-c3cccnc3)nc3ccccc23)cc1	i	15.0	111.0	25*	17.6	103.0	38.0%*	i	-1.15	-20.5
CCOC(=O)c1ccc(NC(=O)CSc2nc(SC)ns2)cc1	i	14.0	108.0	100*	1.6	109.0	25.5%*	i	-1.11	-18.5
O=C(Nc1cc(S(=O)(=O)N2CCCCC2)ccc1O)c1ccccc1NS(=O)(=O)c1ccc(F)cc1	i	1.0	100.0	100*	2.4	100.0	67.5%*	i	-1.05	-18.5
CC1CCCN(CCCNC(=O)c2ccc(N3CCCC3=O)cc2)C1 (stereo unspecified)	i	0.0	105.0	i	-0.1	97.0	·	·	·	·
O=C(Nc1ccccc1O)c1ccccc1O	i	-5.0	94.0	100*	1.1	95.0	31.5%*	i	-1	-26.0
O=C(c1ccc(CNS(=O)(=O)c2ccccc2)cc1)N1CCN(Cc2ccccc2)CC1	i	2.0	98.0	25*	3.2	98.0	i	i	-0.963	-9.0
O=C(c1ccccc1)N1CCSC1=S	i	-3.0	97.0	i	1.4	103.0	·	·	·	·
Cc1nn(-c2ccccc2)c2sc(-c3n[nH]c(=S)o3)cc12	i	0.0	97.0	25*	2.4	101.0	i	i	-1.02	1.0
O=C(Nc1ccc(Cl)c(Cl)c1)Nc1ccccc1O	i	3.0	104.0	100*	12.7	107.0	21.5%*	i	-1.07	-20.0
CCOc1ccc(C(=O)N2CCC(C(=O)c3ccc4c(c3)OCCO4)CC2)cc1	i	11.0	114.0	100*	-0.9	105.0	i	i	-1.24	-12.0
O=C(Nn1nnnc1Nc1ccccc1)C12CC3CC(CC(C3)C1)C2	i	14.0	109.0	25*	-0.1	109.0	i	i	-0.8	-5.5
S=C(NCc1ccco1)Nc1ccc(Oc2ccccc2)cc1	i	-5.0	98.0	i	-0.7	100.0	·	·	·	·
CC(C(=O)O)c1ccc2c(c1)[nH]c1ccc(Cl)cc12 (stereo unspecified)	i	4.0	106.0	25*	-0.6	99.0	i	i	-1	-15.0
C=CCn1c(SCC(=O)c2cccs2)nc2sc(CC)cc2c1=O	i	-4.0	100.0	100*	15.5	102.0	64.5%*	i	-0.916	-16.5
Cc1ccc(S(=O)(=O)N2CCCCC2)cc1C(=O)N1C(C)CCCC1C (stereo unspecified)	i	·	·	·	-1.9	·	·	·	·	·
Cc1nn(Cc2ccc(C(=O)NC3CCCCC3)o2)c(C)c1Br	i	11.0	112.0	i	-0.9	113.0	·	·	·	·
COc1ccc(CNC(=O)Cn2nc(C(F)(F)F)c(Br)c2C)cc1	i	2.0	104.0	i	-0.3	102.0	·	·	·	·
COC(=O)C(Cc1ccc(OC(=O)c2ccccc2Cl)cc1)N1Cc2ccccc2C1=O (stereo unspecified)	i	0.0	101.0	100*	1.9	105.0	i	i	-1	-5.0
O=C(NNS(=O)(=O)c1ccc(F)cc1)c1ccccc1F	i	3.0	102.0	i	-0.3	100.0	·	·	·	·
SMILES	ANO1 activ	MEKK2mut PB1 HTS	MEKK2 WT-MEK5	TMEM16A inh	NTR1 ag	MEKK3 PB1 HTS	TMEM16A reconf	HEK293 Ca mobil	Parental YFP cnt	ClC-1 rat inh
CC(=O)Nc1ccc(S(=O)(=O)N2CCN(CCCOc3ccccc3Cl)CC2)cc1	i	3.0	109.0	25*	-0.8	101.0	i	i	-1.1	-5.5
CCc1cc(=O)oc2c(C)c(OCC(=O)NCc3ccccn3)ccc12	i	2.0	103.0	i	3.2	102.0	·	·	·	·
C[C@H](NC(=O)c1nc[nH]c1C(=O)N[C@@H](Cc1ccccc1)C(=O)OCc1ccccc1)C(=O)OCc1ccccc1	i	-1.0	100.0	i	20.4	102.0	·	·	·	·
CCn1nc(NS(=O)(=O)c2ccc([N+](=O)[O-])cc2)c2cc3cccc(C)c3nc21	i	3.0	101.0	25*	3.6	99.0	21.5%*	i	-0.744	-3.5
Cc1cc(C2=NNC(=NC3CC3)SC2)c(C)n1-c1c(C)n(C)n(-c2ccccc2)c1=O	i	0.0	101.0	i	-1.5	104.0	·	·	·	·
CS(=O)(=O)N(CC(=O)NCc1ccccc1)C1CCCCC1	i	3.0	105.0	i	1.3	103.0	·	·	·	·

Compound activity: PubChem BioAssay, several laboratories
